# Measurements taken from the supplement of paper PMC3334620.
# In all, about 33,000 sequences were measured (“E-score (-0.5 to 0.5)”: median about -0.0059, highest 2% from about 0.26 on). The sample holds the highest values, similar sequences and a random draw of the others, so the mix is not that of the screen.
# Molecular target: T1, Cin5 (UniProt P40917)
# T1 sequence: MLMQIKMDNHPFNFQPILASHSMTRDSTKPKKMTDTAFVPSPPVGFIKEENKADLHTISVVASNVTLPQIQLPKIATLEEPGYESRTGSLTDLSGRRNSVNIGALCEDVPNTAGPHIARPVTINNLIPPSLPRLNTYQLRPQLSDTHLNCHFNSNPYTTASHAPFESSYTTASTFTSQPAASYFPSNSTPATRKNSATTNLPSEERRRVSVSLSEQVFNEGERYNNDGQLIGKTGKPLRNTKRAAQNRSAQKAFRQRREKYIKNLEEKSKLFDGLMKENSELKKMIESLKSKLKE
# Assay: PBM E-score (8-mer binding enrichment) (E-score (-0.5 to 0.5)); higher = stronger / more preferred TF binding
# Conditions: protein concentration: 100 nM; construct: GST-full length
# Summary of the method: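 Full-length yeast transcription factors or their DNA-binding domains, GST-tagged and expressed with PURExpress, were applied at about 100-200 nM to universal all-10-mer Agilent arrays. These arrays had been made double-stranded by primer extension on fresh or once-stripped slides. Detection used fluorescent anti-GST, normalisation used masliner, and E-scores for ungapped eight-base words pooled with reverse complements came from the Universal PBM Analysis Suite.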
row,Sequence,PBM E-score
1,ATTGGGGA,0.00734
2,CAATATCA,0.108
3,ATTGGGTA,0.0825
4,CCTCGCCC,0.0221
5,CGTAGATA,0.0684
6,AAGGCTGG,-0.277
7,GGCCTGGA,-0.317
8,GCAAAGTA,0.175
9,GCGATTCA,0.0512
10,CTGTAATA,0.105
11,GCGCGGAA,0.192
12,ATTAAATC,0.205
13,CTCTGGCC,-0.234
14,CAATGTGA,0.117
15,CATTACGA,0.127
16,ACTCCTAA,0.00319
17,CTTAGTAA,0.392
18,GATGCAAC,-0.0342
19,GTAGAATA,0.194
20,CACGGTGG,0.0279
21,ACCGGGGC,-0.136
22,GCTATTAC,0.0669
23,ACTAATCC,0.125
24,CCCCGGGC,-0.282
25,ACATATTG,0.0935

row,Sequence,PBM E-score
1,CAATATGA,0.118
2,GGATCAAA,0.0839
3,TAAGCAGA,0.306
4,GCGATCTA,0.068
5,ACCTATAC,0.0459
6,ATGATAAG,0.204
7,AAATGATG,0.207
8,ACCCACAT,0.0905
9,ATCATTTC,0.264
10,CATCCACG,0.0707
11,CCCCCTTA,-0.342
12,AATCCTAA,0.0229
13,GCGCGGGA,0.012
14,CATATTAA,0.275
15,AGAGCGCA,-0.168
16,GAAATGAA,0.275
17,ACATAAAG,0.00631
18,TATAGTCA,0.0921
19,ATTCCGCG,0.261
20,GCCTATTA,0.177
21,CTCCGCCC,-0.173
22,CAGCATGC,-0.0241
23,CGAGCGCA,0.0288
24,GGGAATGA,0.277
25,ACATAAGA,0.3

row,Sequence,PBM E-score
1,CGAGCTCG,0.0762
2,AAGTAATA,0.247
3,CTATTATA,0.142
4,CAATTATA,0.126
5,AGGGATTA,0.0341
6,CCTTCTGC,-0.126
7,ATAGTAAT,0.358
8,AACTCCCT,-0.142
9,ATCATGAT,0.098
10,ACTAAACA,0.258
11,CCTTTGCA,-0.0748
12,AGTACATG,0.118
13,GGATATTA,0.143
14,CTAATACC,0.104
15,ATGATAAC,0.262
16,CTGCCCGA,-0.00627
17,CACTGTTC,-0.108
18,CACTATCG,0.0597
19,TGACTCCA,-0.17
20,ATTATCCG,0.289
21,ATTTCCTC,0.09
22,GGGGATTA,0.253
23,GTTACATA,0.266
24,CTGATCGC,0.0487
25,ATTTCCCG,0.258

row,Sequence,PBM E-score
1,AAGACAAG,-0.0281
2,CAAGTGAG,-0.036
3,AGGAGAGC,-0.394
4,AACGCGCG,0.276
5,CAGTTACC,-0.0935
6,TAACGGAA,0.322
7,GAGCTTTA,-0.0441
8,CTGACTTA,0.298
9,AACACTGA,0.271
10,ACAATAAC,0.143
11,GGCTCTAA,0.0226
12,TGGAGCCA,-0.184
13,AGAACTTC,-0.217
14,AATCTACC,0.138
15,ACTTCATC,-0.0118
16,ATAATAGA,0.221
17,CTATCGAA,0.0827
18,ATTACAGA,0.0804
19,GTAAGCTA,0.36
20,CTACGTAA,0.24
21,ATTCATTG,0.116
22,GCTAATCA,0.212
23,CTTTAGCC,0.0446
24,AAAAGAAT,0.257
